# This is part of a sample that, as a whole, favours compounds with a hit. Of some 83,000 tested, about 20% had one in any assay.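 In brief: 96-well plates, 48 h treatment, single concentration, percent growth endpoint.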 The source made the active and inactive calls. How the source made its calls: active means growth percent below 10; inactive means the rest.
# System: NCI-H23 lung
# Test: NCI-60 one-dose screen, 48 h (100 = growth as untreated, 0 = no growth, -100 = all killed)
# Conditions: 10 µM
row,Compound,growth
1,COc1cc2cc(C(=O)N3C[C@@H](CCl)c4c3cc(OC(=O)N3CCN(C)[C@@H]5CSSC[C@H]53)c3ccccc43)[nH]c2c(OC)c1OC,-80.6% (active)
2,CC1=C(CCC=O)C2=C(C)C3(CC3)[C@@](C)(O)C(=O)C2=C1,-86% (active)
3,COC(=O)C[C@](O)(CCC(C)C)C(=O)O[C@@H]1C(OC)=C[C@]23CCCN2CCc2cc4c(cc2[C@H]13)OCO4,-68% (active)
4,O=C(/C=C/c1ccc(Cl)cc1)c1nc2ccccc2n1Cc1ccc(F)cc1,33.4% (inactive)
5,CC[C@]12C=CCN3CC[C@@]4(c5ccc(OC)cc5N(C)[C@H]4[C@@](O)(C(=O)OC)[C@@H]1OC(=O)CCC[P+](C1CCCCC1)(C1CCCCC1)C1CCCCC1)[C@@H]32,-4.73% (active)
6,CC1=C2C(=C[C@@](C)(COP(=O)(Oc3ccccc3)Oc3ccccc3)[C@@H]2O)C(=O)[C@@](C)(O)C12CC2,-84.6% (active)
7,CC(=O)Oc1ccccc1C(=O)NC([Se])=NC1CCCCC1,-0.217% (active)
8,CCOP(=O)(CC(F)(F)C(F)(F)F)OCC,50.4% (inactive)
9,CC(C)C[C@H](NC(=O)CNC(=O)C[C@H]1O[C@@H]2OC3(C)CC[C@H]4[C@H](C)CC[C@@H]([C@H]1C)[C@@]24OO3)B(O)O,-2.35% (active)
10,C[C@H]1[C@@H](Oc2ccc(-c3cn(-c4ccnc5cc(Cl)ccc45)nn3)cc2)O[C@@H]2OC3(C)CC[C@H]4[C@H](C)CC[C@@H]1[C@@]24OO3,28.4% (inactive)
11,C[C@H]1[C@H](OC(=O)CCC(=O)N(CCCc2cn(-c3ccc([N+](=O)[O-])cc3)nn2)CCNc2ccnc3cc(Cl)ccc23)O[C@@H]2OC3(C)CC[C@H]4[C@H](C)CC[C@@H]1[C@@]24OO3,43.4% (inactive)
